These results are taken from PubChem BioAssay (EPA / NIEHS).

Inconclusive results are not listed. More than one record can exist for a structure, and the calls need not agree. Active and inactive are the calls of the source. The calls were made as follows, unless noted: active = hit-call score of the fitted dose curve at least 0.9, where 1 is the maximum; inactive = score below 0.9.

Read-out in assay [1]: Tissue Factor, F3 (gene 2152)
In words: BSK_LPS_TissueFactor: BioMAP Diversity Plus: LPS Assay for Tissue Factor Biomarker Activity (AID 2283084). To be noted: primary human HUVEC with PBMC; actives raise or lower the signal. In a few lines: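 In this co-culture system of umbilical vein endothelium with PBMC, stimulated with LPS, cell-surface CD142 is detected by ELISA at 24 h. Endpoint values derive from bidirectional fitting, DMSO serving as baseline.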

Read-out in another assay: CD38, CD38 (gene 952)
In words: BSK_SAg_CD38: BioMAP Diversity Plus: SAg Assay for CD38 Biomarker Activity (AID 2283087). Conditions: primary human HUVEC with PBMC; actives raise or lower the signal. An outline of the steps: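 CD38 quantified by ELISA (fluorescence) in a superantigen-activated endothelial cell–PBMC co-culture at 24 h post-dose. Activity fitted in both directions relative to DMSO; parallel SRB and Alamar Blue cytotoxicity read-outs.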

Read-out in another assay: CD40, CD40 (gene 958)
In words: BSK_SAg_CD40: BioMAP Diversity Plus: SAg Assay for CD40 Biomarker Activity (AID 2283088). Conditions: primary human HUVEC with PBMC; actives raise or lower the signal. An outline of the steps:
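Fluorescence ELISA read-out of CD40 from umbilical vein endothelium plus peripheral blood mononuclear cells, sampled 24 h after dosing. Values come from bidirectional curve fitting with DMSO as baseline.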

Read-out in a further assay: CD69, CD69 (gene 969)
In words: BSK_SAg_CD69: BioMAP Diversity Plus: SAg Assay for CD69 Biomarker Activity (AID 2283089).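 As to AC50: cell surface CD69 protein quantified by ELISA with fluorescence detection.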 To be noted: primary human HUVEC with PBMC; actives raise or lower the signal. In a few lines:
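HUVEC co-cultured with PBMC were dosed with chemical, and CD69 was measured by ELISA with fluorescence read-out 24 h later. Bidirectional curve fitting used DMSO as negative control and activity baseline.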

Read-out in assay [2]: E-selectin (Homo sapiens) (UniProt P16581)
In words: BSK_SAg_Eselectin: BioMAP Diversity Plus: SAg Assay for Eselectin Biomarker Activity (AID 2283091). Conditions: primary human HUVEC with PBMC; actives raise or lower the signal. An outline of the steps: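 Primary human endothelial cells and peripheral blood mononuclear cells were co-cultured and exposed to chemical for 24 hours. E-selectin levels were then quantified by ELISA, with bidirectional curve fitting normalised to DMSO controls.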

Assay [3] in a line: BSK_SAg_PBMCCytotoxicity: PBMC Cytotoxicity Assessment in the BioMAP Diversity Plus: SAg Assay (AID 2283093).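 Also: PBMC viability measured as Alamar Blue reduction fluorescence at 546/580 nm; fitted both ways against DMSO so a hit may be loss or gain of signal.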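 As to AC50: PBMC superantigen activated with SEB plus TSST-1 one hour after compound addition.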 To be noted: primary human HUVEC with PBMC. An outline of the steps:
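Alamar Blue reduction (6 h, ex/em 546/580 nm) read after 90 h culture of PBMC pre-dosed 1 h then stimulated with SEB plus TSST-1, 20 ng/mL each. Gain or loss of signal fitted relative to DMSO.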

Read-out in assay [4]: Interleukin-8 (IL8), CXCL8 (gene 3576)
In words: BSK_SAg_IL8: BioMAP Diversity Plus: SAg Assay for Interleukin-8 (IL8) Biomarker Activity (AID 2283094). To be noted: primary human HUVEC with PBMC; actives raise or lower the signal. An outline of the steps: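 ELISA readout of IL-8 from a superantigen-activated endothelial/PBMC primary human co-culture, taken 24 h post-dosing and fitted in both directions against DMSO; parallel SRB total-protein staining flags overt cytotoxicity.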

Assay [5] in a line: BSK_SAg_Proliferation: Cell Proliferation Assessment in the BioMAP Diversity Plus: SAg Assay (AID 2283095).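 Also: relative cell number as total protein by SRB absorbance in sub-confluent culture.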 To be noted: primary human HUVEC with PBMC. An outline of the steps:
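Relative cell number in the endothelial cell/PBMC co-culture was quantified at 96 h by SRB staining (0.1% SRB, 10% TCA fixation, read at 560 nm). Curves were fitted in both directions relative to DMSO baseline.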

A short description of assay [6]: BSK_SAg_SRB: Viability Assessment in the BioMAP Diversity Plus: SAg Assay (AID 2283096).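 Also: cells read one day after compound addition; hits may be either gain or loss of signal compared with DMSO.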 Conditions: primary human HUVEC with PBMC. In a few lines:
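SRB absorbance at 560 nm served as the viability read-out. Cells (HUVEC plus peripheral blood mononuclear cells) were TCA-fixed and stained 24 h post-dosing; activity fitted in both directions against DMSO controls.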

Assay [7] addresses human Caspase 5 (CASP5), CASP5 (gene 838) (UniProt P51878). In words: NVS_ENZ_hCASP5: NovaScreen (NVS) Enzymatic Assay for human Caspase 5 (CASP5) (AID 2283137; active = hit-call score of the fitted dose curve at least 0.9, where 1 is the maximum). An outline of the steps:
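Loss of fluorescent signal versus DMSO scored for E. coli-derived human CASP5 cleaving a fluorescent substrate, 2 h post-dosing; compounds first tested at 25 uM in duplicate, hits rerun in concentration series with 50 uM top concentration.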

Assay [8] deals with human Beta-secretase (BACE), BACE1 (gene 23621) (UniProt P56817). In words: NVS_ENZ_hBACE: NovaScreen (NVS) Enzymatic Assay for human Beta-secretase (BACE) (AID 2283140; active = hit-call score of the fitted dose curve at least 0.9, where 1 is the maximum;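 also: hits are inhibitors that reduce fluorescent substrate signal versus DMSO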). An outline of the steps: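 Enzyme from SF9 cells was incubated 1 hour with compound and fluorogenic substrate, activity read by fluorescence. Single-concentration duplicates at 25 uM preceded concentration-response follow-up; fitting relative to DMSO baseline.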

Assay [9] concerns the target human Matrix Metalloproteinase-9 (MMP9), MMP9 (gene 4318) (UniProt P14780). In words: NVS_ENZ_hMMP9: NovaScreen (NVS) Enzymatic Assay for human Matrix Metalloproteinase-9 (MMP9) (AID 2283190; active = hit-call score of the fitted dose curve at least 0.9, where 1 is the maximum;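 also: cell-free recombinant MMP9 protease activity read by fluorescent substrate signal; active means inhibition seen as loss of fluorescence signal versus DMSO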). In a few lines: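 Cell-free recombinant MMP9 enzyme activity measured by fluorescence intensity 1 h after dosing. Primary screen in duplicate at 25 uM, actives followed in concentration series; loss of signal relative to DMSO.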

The target in assay [10] is human Esterase Plasma (ES), BCHE (gene 590) (UniProt P06276). In words: NVS_ENZ_hES: NovaScreen (NVS) Enzymatic Assay for human Esterase Plasma (ES) (AID 2283157; active = hit-call score of the fitted dose curve at least 0.9, where 1 is the maximum). In a few lines: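 Primary single-concentration screen at 25 uM in duplicate, then concentration-response to a 50 uM top dose. Human plasma esterase activity detected colorimetrically after 0.25 h incubation, with DMSO as baseline.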

The target in assay [11] is human Ephrin type-A Receptor 1 (EphA1), EPHA1 (gene 2041) (UniProt P21709). In words: NVS_ENZ_hEphA1: NovaScreen (NVS) Enzymatic Assay for human Ephrin type-A Receptor 1 (EphA1) (AID 2283158; active = hit-call score of the fitted dose curve at least 0.9, where 1 is the maximum;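 also: activity is signal loss versus DMSO meaning EphA1 kinase inhibition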). An outline of the steps:
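Biochemical kinase assay run cell-free; 1 h incubation; readout is fluorescence with mobility-shift separation of product. Concentration-response up to 50 uM for actives from a 25 uM screen.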

Assay [12] addresses human Dual Specificity Protein Phosphatase 3 (DUSP3), DUSP3 (gene 1845) (UniProt P51452). In words: NVS_ENZ_hDUSP3: NovaScreen (NVS) Enzymatic Assay for human Dual Specificity Protein Phosphatase 3 (DUSP3) (AID 2283152; active = hit-call score of the fitted dose curve at least 0.9, where 1 is the maximum;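 also: phosphatase activity of recombinant human DUSP3 on a fluorogenic substrate without cells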). An outline of the steps:
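Cell-free fluorescence-intensity enzyme activity assay with recombinant protein and substrate; loss of signal fitted relative to DMSO baseline. Primary screen in duplicate at 25 uM, actives then run in concentration series; measured 0 h after dosing.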

Assay [13] concerns the target human Phosphoinositide 3-kinase alpha (PI3Ka), PIK3CA (gene 5290) (UniProt P42336). In words: NVS_ENZ_hPI3Ka: NovaScreen (NVS) Enzymatic Assay for human Phosphoinositide 3-kinase alpha (PI3Ka) (AID 2283196; active = hit-call score of the fitted dose curve at least 0.9, where 1 is the maximum). An outline of the steps: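 Recombinant human PI3Kα with fluorescent substrate, 1 h, product separated by electrophoretic mobility shift; 25 uM duplicate screen, hits (e.g., 30% inhibition) retested singly up to 50 uM; loss of signal vs DMSO.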

For assay [14], the target named is human CYP19A1, CYP19A1 (gene 1588) (UniProt P11511). In words: NVS_ADME_hCYP19A1: NovaScreen (NVS) CYP450-related Enzyme Activity (ADME) Assay for human CYP19A1 (AID 2283098; active = hit-call score of the fitted dose curve at least 0.9, where 1 is the maximum). In a few lines: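 Primary testing was in duplicate at a single 10 uM concentration, with actives followed up in concentration-response series. Fluorescence read-out of recombinant enzyme activity at 0.5 h, cell-free. Acetonitrile was the negative-control baseline.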

Assay [15] has as its target Cytochrome P450 2C19 (Homo sapiens) (UniProt P33261). In words: NVS_ADME_hCYP2C19: NovaScreen (NVS) CYP450-related Enzyme Activity (ADME) Assay for human CYP2C19 (AID 2283113; active = hit-call score of the fitted dose curve at least 0.9, where 1 is the maximum;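 also: potency for inhibition seen as loss of fluorescent signal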). An outline of the steps: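 Chemicals first screened in duplicate at 10 uM against recombinant human enzyme produced in insect cells; confirmed actives then run as concentration series. Fluorogenic substrate turnover read by fluorescence after 1 h, normalised to acetonitrile.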

Chain of human Ephrin type-A Receptor 1 (EphA1), EPHA1 (gene 2041) (P21709 whole entry, looked up): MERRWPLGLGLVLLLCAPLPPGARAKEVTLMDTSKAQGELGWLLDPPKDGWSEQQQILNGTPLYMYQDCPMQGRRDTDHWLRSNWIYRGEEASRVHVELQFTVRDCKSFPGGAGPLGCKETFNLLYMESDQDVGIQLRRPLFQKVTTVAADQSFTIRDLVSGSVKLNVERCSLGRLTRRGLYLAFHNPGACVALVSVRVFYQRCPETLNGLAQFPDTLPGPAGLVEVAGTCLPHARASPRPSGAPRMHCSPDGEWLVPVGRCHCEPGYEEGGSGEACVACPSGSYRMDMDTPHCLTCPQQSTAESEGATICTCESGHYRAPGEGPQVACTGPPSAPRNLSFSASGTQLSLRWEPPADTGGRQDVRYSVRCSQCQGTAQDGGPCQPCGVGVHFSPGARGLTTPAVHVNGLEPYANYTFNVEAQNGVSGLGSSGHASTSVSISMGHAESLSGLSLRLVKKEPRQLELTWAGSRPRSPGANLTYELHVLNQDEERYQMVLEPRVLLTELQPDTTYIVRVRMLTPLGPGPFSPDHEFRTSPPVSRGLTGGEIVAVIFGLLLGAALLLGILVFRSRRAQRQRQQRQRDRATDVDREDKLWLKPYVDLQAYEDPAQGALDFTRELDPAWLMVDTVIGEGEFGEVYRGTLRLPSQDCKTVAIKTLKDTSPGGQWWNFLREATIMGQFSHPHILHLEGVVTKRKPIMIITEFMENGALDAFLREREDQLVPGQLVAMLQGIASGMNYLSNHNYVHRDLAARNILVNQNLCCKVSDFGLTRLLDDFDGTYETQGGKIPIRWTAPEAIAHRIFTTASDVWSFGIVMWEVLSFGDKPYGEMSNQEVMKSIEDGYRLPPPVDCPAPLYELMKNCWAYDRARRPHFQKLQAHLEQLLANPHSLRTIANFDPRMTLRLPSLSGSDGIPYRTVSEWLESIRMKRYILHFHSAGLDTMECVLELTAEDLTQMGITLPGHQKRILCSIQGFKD
Chain of human Matrix Metalloproteinase-9 (MMP9), MMP9 (gene 4318) (P14780 whole entry, looked up): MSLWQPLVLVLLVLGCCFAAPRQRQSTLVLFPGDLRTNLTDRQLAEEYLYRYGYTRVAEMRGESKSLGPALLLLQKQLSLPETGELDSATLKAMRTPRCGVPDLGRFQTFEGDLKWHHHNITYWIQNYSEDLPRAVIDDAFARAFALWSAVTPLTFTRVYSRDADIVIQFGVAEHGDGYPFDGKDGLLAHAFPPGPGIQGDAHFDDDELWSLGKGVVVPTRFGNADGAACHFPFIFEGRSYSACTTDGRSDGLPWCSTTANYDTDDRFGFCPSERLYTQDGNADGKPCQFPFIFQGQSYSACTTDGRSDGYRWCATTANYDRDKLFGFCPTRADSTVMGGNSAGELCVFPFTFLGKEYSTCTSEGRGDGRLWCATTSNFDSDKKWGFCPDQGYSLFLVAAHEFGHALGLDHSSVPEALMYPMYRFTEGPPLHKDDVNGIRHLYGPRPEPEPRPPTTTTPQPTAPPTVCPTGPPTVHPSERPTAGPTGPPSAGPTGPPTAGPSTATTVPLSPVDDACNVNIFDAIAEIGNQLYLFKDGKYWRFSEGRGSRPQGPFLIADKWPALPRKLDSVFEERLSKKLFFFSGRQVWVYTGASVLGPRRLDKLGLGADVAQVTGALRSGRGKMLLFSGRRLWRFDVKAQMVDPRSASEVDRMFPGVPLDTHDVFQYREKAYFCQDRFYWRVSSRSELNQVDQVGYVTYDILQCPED
Chain of E-selectin (Homo sapiens) (P16581 whole entry, looked up): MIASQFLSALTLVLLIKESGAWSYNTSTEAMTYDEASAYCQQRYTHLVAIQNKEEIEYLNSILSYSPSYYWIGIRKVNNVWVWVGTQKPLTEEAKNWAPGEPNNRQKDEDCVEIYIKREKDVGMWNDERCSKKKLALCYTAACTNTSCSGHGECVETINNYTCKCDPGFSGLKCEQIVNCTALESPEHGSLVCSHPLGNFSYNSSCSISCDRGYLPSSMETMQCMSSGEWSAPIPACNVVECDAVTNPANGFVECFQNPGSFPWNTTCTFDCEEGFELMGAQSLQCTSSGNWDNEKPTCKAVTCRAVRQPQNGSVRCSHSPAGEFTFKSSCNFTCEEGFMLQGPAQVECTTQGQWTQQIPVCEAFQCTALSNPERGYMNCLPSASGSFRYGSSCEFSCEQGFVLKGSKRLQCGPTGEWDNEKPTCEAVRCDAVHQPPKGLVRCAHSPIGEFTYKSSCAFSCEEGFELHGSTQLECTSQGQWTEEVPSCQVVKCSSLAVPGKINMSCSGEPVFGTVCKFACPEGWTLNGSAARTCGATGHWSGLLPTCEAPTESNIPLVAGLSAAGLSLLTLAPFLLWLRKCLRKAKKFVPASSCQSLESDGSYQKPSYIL
Chain of human Beta-secretase (BACE), BACE1 (gene 23621) (P56817 whole entry, looked up): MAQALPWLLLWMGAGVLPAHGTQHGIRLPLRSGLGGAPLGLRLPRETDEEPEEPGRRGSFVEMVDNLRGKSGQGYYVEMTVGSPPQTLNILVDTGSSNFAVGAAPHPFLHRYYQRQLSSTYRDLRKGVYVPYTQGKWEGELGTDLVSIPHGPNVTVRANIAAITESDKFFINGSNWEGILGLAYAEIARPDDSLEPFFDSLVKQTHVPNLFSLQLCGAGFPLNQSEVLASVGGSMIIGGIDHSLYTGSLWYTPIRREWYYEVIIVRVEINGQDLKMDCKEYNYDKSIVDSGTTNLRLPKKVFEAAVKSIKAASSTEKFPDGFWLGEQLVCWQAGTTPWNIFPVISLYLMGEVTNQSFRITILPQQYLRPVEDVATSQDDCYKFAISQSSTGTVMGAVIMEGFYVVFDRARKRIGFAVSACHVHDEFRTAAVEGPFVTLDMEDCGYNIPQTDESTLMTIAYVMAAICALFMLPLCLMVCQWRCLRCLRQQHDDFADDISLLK
Chain of human Phosphoinositide 3-kinase alpha (PI3Ka), PIK3CA (gene 5290) (P42336 whole entry, looked up): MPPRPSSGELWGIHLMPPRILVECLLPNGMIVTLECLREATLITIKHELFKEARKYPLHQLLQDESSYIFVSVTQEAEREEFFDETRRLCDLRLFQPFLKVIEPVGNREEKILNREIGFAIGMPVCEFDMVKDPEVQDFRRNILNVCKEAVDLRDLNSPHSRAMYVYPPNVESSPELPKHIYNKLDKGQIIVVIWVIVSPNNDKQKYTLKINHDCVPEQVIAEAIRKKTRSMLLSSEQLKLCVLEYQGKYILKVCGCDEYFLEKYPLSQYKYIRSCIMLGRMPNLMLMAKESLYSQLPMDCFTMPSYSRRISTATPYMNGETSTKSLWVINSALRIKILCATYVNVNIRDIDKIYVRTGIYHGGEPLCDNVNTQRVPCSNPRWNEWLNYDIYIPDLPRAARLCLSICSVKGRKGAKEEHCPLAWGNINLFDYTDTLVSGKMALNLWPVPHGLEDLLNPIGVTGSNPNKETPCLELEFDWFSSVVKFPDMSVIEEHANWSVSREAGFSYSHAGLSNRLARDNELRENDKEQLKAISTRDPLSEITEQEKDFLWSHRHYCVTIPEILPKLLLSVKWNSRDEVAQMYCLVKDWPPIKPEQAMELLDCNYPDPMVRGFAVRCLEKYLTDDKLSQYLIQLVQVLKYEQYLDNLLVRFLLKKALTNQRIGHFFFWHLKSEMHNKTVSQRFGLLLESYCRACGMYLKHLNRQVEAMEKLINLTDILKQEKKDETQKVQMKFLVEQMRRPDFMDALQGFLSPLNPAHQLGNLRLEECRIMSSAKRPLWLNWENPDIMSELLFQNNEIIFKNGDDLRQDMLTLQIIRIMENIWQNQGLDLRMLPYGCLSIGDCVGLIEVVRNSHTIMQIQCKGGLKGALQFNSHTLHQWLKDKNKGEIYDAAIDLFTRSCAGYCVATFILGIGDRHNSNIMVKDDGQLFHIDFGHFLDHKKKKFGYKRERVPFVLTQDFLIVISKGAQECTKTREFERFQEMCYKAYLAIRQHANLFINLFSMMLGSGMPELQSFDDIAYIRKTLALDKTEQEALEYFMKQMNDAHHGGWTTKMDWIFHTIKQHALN
Chain of human Caspase 5 (CASP5), CASP5 (gene 838) (P51878 whole entry, looked up): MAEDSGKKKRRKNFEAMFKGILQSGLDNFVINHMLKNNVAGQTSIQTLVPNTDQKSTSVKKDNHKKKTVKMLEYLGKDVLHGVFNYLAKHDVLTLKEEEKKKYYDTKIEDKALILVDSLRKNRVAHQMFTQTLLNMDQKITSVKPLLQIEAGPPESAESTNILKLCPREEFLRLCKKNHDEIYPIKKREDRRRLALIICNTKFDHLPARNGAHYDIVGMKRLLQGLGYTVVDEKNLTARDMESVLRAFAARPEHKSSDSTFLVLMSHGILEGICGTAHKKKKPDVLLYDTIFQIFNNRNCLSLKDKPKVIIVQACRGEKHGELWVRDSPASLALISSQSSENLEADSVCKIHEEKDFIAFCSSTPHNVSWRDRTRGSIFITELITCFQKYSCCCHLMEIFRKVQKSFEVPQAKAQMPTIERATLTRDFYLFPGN
Chain of human Esterase Plasma (ES), BCHE (gene 590) (P06276 whole entry, looked up): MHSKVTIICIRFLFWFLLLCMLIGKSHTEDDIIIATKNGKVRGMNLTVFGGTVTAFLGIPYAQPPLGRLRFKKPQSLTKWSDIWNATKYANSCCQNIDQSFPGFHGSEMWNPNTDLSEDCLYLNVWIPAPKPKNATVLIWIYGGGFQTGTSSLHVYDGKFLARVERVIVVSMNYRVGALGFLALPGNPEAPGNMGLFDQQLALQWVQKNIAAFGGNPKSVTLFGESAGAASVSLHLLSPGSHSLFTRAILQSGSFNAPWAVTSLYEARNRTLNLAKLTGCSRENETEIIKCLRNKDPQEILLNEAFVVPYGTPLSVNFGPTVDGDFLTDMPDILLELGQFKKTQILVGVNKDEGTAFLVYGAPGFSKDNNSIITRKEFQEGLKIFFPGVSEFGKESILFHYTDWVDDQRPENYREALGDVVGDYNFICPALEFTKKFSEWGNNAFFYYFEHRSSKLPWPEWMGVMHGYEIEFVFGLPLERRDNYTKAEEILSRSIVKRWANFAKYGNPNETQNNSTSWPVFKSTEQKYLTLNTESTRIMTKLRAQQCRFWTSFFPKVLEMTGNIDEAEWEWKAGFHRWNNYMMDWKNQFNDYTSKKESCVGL

For `CCOc1nc(F)cc2nc(S(=O)(=O)Nc3c(Cl)cccc3C(=O)OC)nn12`, the outcome in [1] is “inactive”; with CD38, CD38 (gene 952) it was “inactive”; in the assay with CD40, CD40 (gene 958), “inactive”; with CD69, CD69 (gene 969), “inactive”; in assay [2], “inactive”; in assay [3] it was “inactive”. The result in assay [4], in [5] and in assay [6] was inactive.
Regarding `c1ccc2c(c1)ccc1cc3c(ccc4ccccc43)cc12`, the AC50 in assay [1] was 0.0342 µM (active); in assay [7], 5.15 µM (active); in assay [8], 13 µM (active); in [9], 4.46 µM (active). The outcome was “inactive” in assay [1]; “inactive” with CD38, CD38 (gene 952); “inactive” in the assay with CD40, CD40 (gene 958); “inactive” with CD69, CD69 (gene 969); “inactive” in assay [2]; “inactive” in [3]. Moreover, the outcome in [4], in [5] and in assay [6] was inactive.
In the case of `C=CC=CC=CCCCCC`, the outcome in assay [1] was “inactive”; in the assay with CD38, CD38 (gene 952), “inactive”; with CD40, CD40 (gene 958), “inactive”; with CD69, CD69 (gene 969), “inactive”; in assay [2] it was “inactive”; in assay [3], “inactive”. The result in assay [4] and in assay [6] was inactive. The AC50 in [5] was 6.71 µM (active).
As for `C=CC(=O)OCC(Br)CBr` (stereo not drawn), the AC50 in [1] was 16.7 µM (active); in the assay with CD38, CD38 (gene 952) it was 15.3 µM (active); with CD40, CD40 (gene 958) it was 11.7 µM (active); in the assay with CD69, CD69 (gene 969), 10.2 µM (active); in [2] it was 8.13 µM (active); in assay [3], 6.05 µM (active). Also, the figures for the AC50 in [4], in assay [5] and in assay [6] were 6.6 µM (active), 1.66 µM (active) and 34.1 µM (active), respectively.
Regarding `CC1(C)S[C@@H]2[C@H](NC(=O)COc3ccccc3)C(=O)N2[C@H]1C(=O)O`, the compound was called inactive in assay [8].
As for `c1ccc2c(c1)ccc1ncccc12`, the concentration at half-maximal activity (AC50) was 6.01 µM (active) in assay [1]; 29.7 µM (active) with CD38, CD38 (gene 952); 20 µM (active) in the assay with CD40, CD40 (gene 958); 28.1 µM (active) in assay [6]; 20.2 µM (active) in assay [10]. For the same compound, the outcome with CD69, CD69 (gene 969) was “inactive”; in assay [2], “inactive”; in [3] it was “inactive”; in assay [4], “inactive”; in assay [5], “inactive”.
In the case of `CCC(CC)C(=O)O`, the AC50 in assay [11] was 4.56 µM (active).
As for `COCc1c(C(C)C)nc(C(C)C)c(/C=C/[C@@H](O)C[C@@H](O)CC(=O)O)c1-c1ccc(F)cc1`, the AC50 in assay [1] is 0.00778 µM (active); in the assay with CD40, CD40 (gene 958) it was 0.126 µM (active); with CD69, CD69 (gene 969), 0.0293 µM (active); in assay [2], 0.0215 µM (active); in [4] it was 0.00783 µM (active); in [5], 0.0185 µM (active). In addition, in assay [6], the concentration at half-maximal activity (AC50) is 0.0355 µM (active). The result in [3] was inactive.
With `S=C(NC1CCCCC1)NC1CCCCC1`, the outcome in assay [1] is “inactive”; with CD38, CD38 (gene 952) it was “inactive”; in the assay with CD40, CD40 (gene 958), “inactive”; with CD69, CD69 (gene 969), “inactive”; in assay [2], “inactive”; in [3] it was “inactive”. Moreover, the outcome in assay [4], in assay [5], in assay [6] and in assay [11] was inactive. The concentration at half-maximal activity (AC50) in assay [9] is 6.33 µM (active).
As for `CCC(C)C=O` (stereo not drawn), the half-maximal activity concentration (AC50) in assay [9] was 8.8 µM (active).
As to `O=C1CCC(=O)N1Cl`, in assay [12], the AC50 is 16.5 µM (active).
On to `COCCOCCOCCOCCOC`, for which the result in [11] and in assay [13] was inactive.
For the compound `Cc1cc(C)c(C)c(C)c1`, the result in assay [11] and in assay [13] was inactive.
Take `CC(CC=O)CCCC(C)(C)O` (stereo not drawn): the outcome in [14] was inactive.
For the compound `C#CC1(O)CC[C@H]2[C@@H]3CCC4=CCCC[C@@H]4[C@H]3CC[C@@]21C` (stereo partly drawn), the AC50 was 31.2 µM (active) in assay [1]; 35.1 µM (active) with CD38, CD38 (gene 952); 30.2 µM (active) with CD40, CD40 (gene 958); 29.7 µM (active) with CD69, CD69 (gene 969); 35.9 µM (active) in assay [2]; 20 µM (active) in assay [3]. Also, the half-maximal activity concentration (AC50) in assay [4] is 20 µM (active); in assay [5], 12.3 µM (active); in [6], 28 µM (active); in assay [15], 0.032 µM (active).

Usually AC50 stands for the concentration at which the activity in the assay is half-maximal.
